Calls of active or inactive are those of the source. How the calls were made is not given here.
assay: High Content Assay for Compounds that inhibit the Assembly of the Perinucleolar Compartment:Cell Migration SAR; settings: PC3M 3D collagen invasion, Hoechst imaging, 5 d
From the text: The perinucleolar compartment (PNC) is a non-membrane-bound nuclear subdomain that is associated with but structurally distinct from the nucleolus. The PNC is a heritable trait, in which the number of PNCs per cell in daughter cells often mimics that of their mother cells. The PNC is heterogeneous in shape, is stable through interphase, disassembles during mitosis, and reassembles in early G1. The PNC is concentrated with newly synthesized RNA polymerase III (pol III) RNAs (MRP RNA, RNAse P H1 RNA, hY RNAs[hY1, 2, 5], Alu RNA, and SRP [7SL] RNA) and RNA binding proteins (nucleolin, PTB, CUG-BP, KSRP, Raver1, Raver2, and Rod). […] In collaboration between Sui Huang from Northwestern University and the NCGC, a high content assay was developed and screened. The hits were then tested in follow-up assays. High-content tumor cell migration assays in 3-dimensional extracellular matrices are powerful tools for modeling and understanding the biology of this critical step in the process of metastasis. However, most of the available methods are not amenable to the throughput required by studies of comparative pharmacology or small scale screening. For this reason, we worked with BellBrook Labs(R) to test our compounds in their automated high-content tumor cell invasion assays.[35] […]

Row | Compound | Potency
1 | N=c1c2c(-c3ccccc3)c(-c3ccccc3)n(Cc3ccccc3)c2ncn1C1CCC(O)CC1 (stereo unspecified) | 3.98 µM (active)
